{"source": "the supplement of paper PMC7335073", "note": "In all, about 4,100 sequences were measured (“relative CpG methylation activity (normalised to average over all NNNCGNNN flanks)”: median about 0.87, highest 2% from about 2.4 on). The list comes from a sample in which the highest values are over-represented; it also holds similar and randomly drawn sequences.", "data": [{"biological_target": "DNMT3A catalytic domain (mouse) (UniProt O88508)", "assay": "relative CpG methylation activity (normalised to average over all NNNCGNNN flanks) (relative (1 = mean)); higher = more methylation of the central CpG", "conditions": "system: in vitro, murine catalytic domain; CpG state: hemimethylated substrate pool; residues: 608-908", "protocol": "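Deep enzymology: a pool of dsDNA substrates with a central CpG flanked by 10 random nucleotides on each side was methylated by the murine DNMT3A or DNMT3B catalytic domain (0.8 mM SAM, 37 °C, 60 min). Methylation was then read out by hairpin ligation, bisulfite conversion and NGS. Values are the average methylation of each NNNCGNNN context (±3 flanks; the outer flanks are random and averaged over), normalised to the overall mean, so 1 = average activity.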", "values": [{"sequence": "GCCCGGCG", "relative CpG methylation activity": 0.38}, {"sequence": "CTACGTGT", "relative CpG methylation activity": 1.07}, {"sequence": "TCACGCTG", "relative CpG methylation activity": 1.32}, {"sequence": "TTACGCGA", "relative CpG methylation activity": 1.73}, {"sequence": "CTTCGCTA", "relative CpG methylation activity": 1.66}, {"sequence": "TTCCGTGG", "relative CpG methylation activity": 0.603}, {"sequence": "CGCCGGTA", "relative CpG methylation activity": 0.746}, {"sequence": "ATACGCCT", "relative CpG methylation activity": 2.76}, {"sequence": "CTGCGCCG", "relative CpG methylation activity": 1.93}, {"sequence": "CTCCGCCA", "relative CpG methylation activity": 2.37}, {"sequence": "CTACGCCA", "relative CpG methylation activity": 2.74}, {"sequence": "ACCCGCCT", "relative CpG methylation activity": 2.44}, {"sequence": "GCTCGGAA", "relative CpG methylation activity": 0.694}, {"sequence": "TTACGTAA", "relative CpG methylation activity": 2.54}, {"sequence": "ATCCGCTT", "relative CpG methylation activity": 2.13}, {"sequence": "ATACGTCG", "relative CpG methylation activity": 2.26}, {"sequence": "TAACGCTT", "relative CpG methylation activity": 1.53}, {"sequence": "AGCCGTGA", "relative CpG methylation activity": 0.258}, {"sequence": "ACACGCTG", "relative CpG methylation activity": 1.74}, {"sequence": "TGACGACG", "relative CpG methylation activity": 0.449}, {"sequence": "CTGCGTCC", "relative CpG methylation activity": 2.14}, {"sequence": "TTCCGCAT", "relative CpG methylation activity": 1.78}, {"sequence": "GCCCGGGT", "relative CpG methylation activity": 0.974}, {"sequence": "ATACGCTT", "relative CpG methylation activity": 2.67}, {"sequence": "CGACGTCG", "relative CpG methylation activity": 1.28}, {"sequence": "AAGCGCAT", "relative CpG methylation activity": 0.582}, {"sequence": "AGGCGCAG", "relative CpG methylation activity": 0.331}, {"sequence": "CCTCGGAT", "relative CpG methylation activity": 0.744}, {"sequence": "CAACGCCC", "relative CpG methylation activity": 1.52}, {"sequence": "TCTCGGTG", "relative CpG methylation activity": 0.645}, {"sequence": "CCACGCCG", "relative CpG methylation activity": 1.71}, {"sequence": "TCTCGCCT", "relative CpG methylation activity": 1.73}, {"sequence": "GAACGCCC", "relative CpG methylation activity": 1.6}, {"sequence": "TTACGTAT", "relative CpG methylation activity": 1.48}, {"sequence": "ACACGTCA", "relative CpG methylation activity": 2.19}, {"sequence": "TGCCGCTC", "relative CpG methylation activity": 1.84}, {"sequence": "GTCCGTCG", "relative CpG methylation activity": 2.53}, {"sequence": "GCCCGAAA", "relative CpG methylation activity": 1.39}, {"sequence": "TGCCGCCG", "relative CpG methylation activity": 1.03}, {"sequence": "CTTCGGGC", "relative CpG methylation activity": 1.16}, {"sequence": "TGACGCTT", "relative CpG methylation activity": 1.05}, {"sequence": "GTTCGCTG", "relative CpG methylation activity": 1.46}, {"sequence": "AAACGGTC", "relative CpG methylation activity": 0.701}, {"sequence": "TGCCGCTT", "relative CpG methylation activity": 1.45}, {"sequence": "GCACGGGA", "relative CpG methylation activity": 1.04}, {"sequence": "GGACGATA", "relative CpG methylation activity": 0.784}, {"sequence": "GCACGAGG", "relative CpG methylation activity": 0.755}, {"sequence": "GTCCGTCA", "relative CpG methylation activity": 2.41}, {"sequence": "GTACGTCG", "relative CpG methylation activity": 1.85}, {"sequence": "GTACGTCA", "relative CpG methylation activity": 2.5}, {"sequence": "TCCCGAGA", "relative CpG methylation activity": 1.02}, {"sequence": "CCGCGTGG", "relative CpG methylation activity": 0.205}, {"sequence": "CTACGATG", "relative CpG methylation activity": 1.2}, {"sequence": "CCACGCTA", "relative CpG methylation activity": 1.53}, {"sequence": "TTACGCTC", "relative CpG methylation activity": 2.74}, {"sequence": "TATCGAGC", "relative CpG methylation activity": 0.705}, {"sequence": "ATACGAGT", "relative CpG methylation activity": 1.56}, {"sequence": "CGCCGAGT", "relative CpG methylation activity": 0.664}, {"sequence": "ATACGCTC", "relative CpG methylation activity": 2.73}, {"sequence": "CAACGCTC", "relative CpG methylation activity": 1.36}, {"sequence": "ACACGCTA", "relative CpG methylation activity": 1.76}, {"sequence": "TCCCGAGT", "relative CpG methylation activity": 0.977}, {"sequence": "TATCGACT", "relative CpG methylation activity": 0.753}, {"sequence": "ATACGCGC", "relative CpG methylation activity": 1.93}, {"sequence": "GCTCGACA", "relative CpG methylation activity": 1.04}, {"sequence": "TTACGCAC", "relative CpG methylation activity": 2.32}, {"sequence": "ACCCGCCG", "relative CpG methylation activity": 1.76}, {"sequence": "CGGCGTAC", "relative CpG methylation activity": 0.625}, {"sequence": "GCACGATT", "relative CpG methylation activity": 1.02}, {"sequence": "TGACGTCG", "relative CpG methylation activity": 1.02}, {"sequence": "ATACGTCA", "relative CpG methylation activity": 2.47}, {"sequence": "ATACGTGA", "relative CpG methylation activity": 1.2}, {"sequence": "ACACGCCA", "relative CpG methylation activity": 2.02}, {"sequence": "CGACGCCA", "relative CpG methylation activity": 1.29}, {"sequence": "GTTCGGTT", "relative CpG methylation activity": 0.726}, {"sequence": "CGCCGCCA", "relative CpG methylation activity": 1.25}, {"sequence": "GGACGTTG", "relative CpG methylation activity": 0.114}, {"sequence": "AACCGACT", "relative CpG methylation activity": 0.927}, {"sequence": "GGACGGGC", "relative CpG methylation activity": 0.536}, {"sequence": "CTACGTAA", "relative CpG methylation activity": 2.4}, {"sequence": "ATCCGTCC", "relative CpG methylation activity": 2.61}, {"sequence": "AAACGTCA", "relative CpG methylation activity": 1.14}, {"sequence": "GTCCGTCC", "relative CpG methylation activity": 2.02}, {"sequence": "CTACGAGT", "relative CpG methylation activity": 1.7}, {"sequence": "CTTCGCAA", "relative CpG methylation activity": 1.52}, {"sequence": "CGCCGCCC", "relative CpG methylation activity": 1.77}, {"sequence": "ATACGCGT", "relative CpG methylation activity": 1.9}, {"sequence": "ATCCGTCG", "relative CpG methylation activity": 2.08}]}]}
